MITF inh: human MITF inhibition, primary screen | O75030 | AlphaScreen MITF homodimerization, bead proximity signal | inhibition, % at 2.6 µM | 0.91% of 650,000 active | AID 1259374; in the data active = inhibition above about 50%;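 also: 0% = vehicle wells with protein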
TEAD-YAP block: TEAD-YAP interaction inhibition; HEK-TIYL cells, TEAD-Gal4/YAP UAS-luciferase luminescence; inhibition, % at 9.12 µM; 1.4% of 640,000 active; AID 1259422; in the data active = inhibition above about 32%;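 also: 0% = median of test compound wells and 100% = reference inhibitor wells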
GPR151 activ: human GPR151 activation | activation, % at 11.2 µM | AID 1508602 | Q8TDV0 | PathHunter beta-arrestin GPR151 cells, luminescence | 1% of 650,000 active; in the data active = activation above about 4.9%;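 also: 0% = median of compound wells and 100% = cells with positive control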
Target sequence (Q8TDV0 whole entry, looked up): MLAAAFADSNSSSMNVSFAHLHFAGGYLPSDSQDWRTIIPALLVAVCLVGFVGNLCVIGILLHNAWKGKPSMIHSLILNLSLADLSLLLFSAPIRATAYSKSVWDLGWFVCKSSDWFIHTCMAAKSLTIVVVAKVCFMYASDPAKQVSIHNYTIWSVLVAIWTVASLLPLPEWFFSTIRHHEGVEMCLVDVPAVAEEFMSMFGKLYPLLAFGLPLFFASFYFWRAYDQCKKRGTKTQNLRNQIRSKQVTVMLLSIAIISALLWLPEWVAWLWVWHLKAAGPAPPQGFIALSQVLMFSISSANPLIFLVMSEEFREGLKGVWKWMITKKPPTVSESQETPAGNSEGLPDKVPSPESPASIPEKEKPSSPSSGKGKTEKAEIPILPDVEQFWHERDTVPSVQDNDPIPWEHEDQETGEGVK
FBW7 activator: activators of human E3 ligase FBW7 | Q969H0 | AlphaScreen FBW7–phospho-cyclin E peptide binding, activator screen | normalized activity (activation), % at 26.1 µM | 0.13% of 650,000 active; in the data active = normalized activity above about 1.9%;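 also: purified mutant Fbw7 with reduced substrate affinity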
MITF confirm: confirmation of human MITF inhibitors | shares compounds with MITF inh | AID 1259372 | inhibition, % at 2.6 µM | AlphaScreen MITF homodimerization, biotin/His-MITF beads | 16% of 4,700 active;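 active = inhibition above a cutoff derived from the DMSO control wells, cut at about 28% in these data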;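 also: 0% = MITF dimer wells with DMSO only; inhibitors lower the bead chemiluminescence by keeping MITF from dimerizing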
AS interf DR: optically interferes with AlphaScreen signal in dose response; shares compounds with MITF inh; 6% of 480 active; IC50, µM; AlphaScreen optical interference counterscreen, cell-free; call rule not given here
AlphaScreen intf2: AlphaScreen optical interference, counter-screen; shares compounds with MITF inh; LysRS AlphaScreen counterscreen, signal interference, triplicate; inhibition, % at 2.6 µM; 7.6% of 4,700 active;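 active = inhibition above a cutoff derived from the DMSO control wells, cut at about 30% in these data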
* hit, by the source's call; i = inactive; . = no result shown; ! = a repeat was not active. The list is not random: actives were taken first. Their share in the collection is about 3.5%.

SMILES | MITF inh | TEAD-YAP block | GPR151 activ | FBW7 activator | MITF confirm | AlphaScreen intf2 | others
CC(C)c1ccc(/C=C/C(=O)Nc2nn[nH]n2)cc1 | 51.8* | -21.1 | 0.7 | 0.9 | 8.7 | 13.5
O=C(NCC1CCCO1)c1ccc2c(=O)n(Cc3cccc(Br)c3)c(=S)[nH]c2c1 (stereo not given) | 57.9* | -2.1 | 0.9 | 0.3 | 1.4 | -0.9
COc1ccc(C(=O)CNCC2CCCO2)cc1OC (stereo not given) | 68.8* | 1.6 | 0.3 | -0.2 | -14.4 | 1.1
C=C1c2c(Cl)ccc(O)c2C(O)=C2C(=O)[C@]3(O)C(O)=C(C(N)=O)C(=O)[C@@H](N(C)C)[C@@H]3[C@@H](O)[C@H]12 | 62.8* | 5.4 | 0.2 | -0.5 | 85.3* | 30.1*! | AS interf DR=i
O=C(Cc1ccccc1)Nc1cc(Cl)ccc1Cl | -3.3 | -2.5 | 0.9 | 0.0 | . | .
CCOc1ccccc1CN1CCN(S(=O)(=O)CC)CC1 | 28.5 | 6.5 | 0.8 | -0.1 | . | .
Cc1cccc(CN2CCN(Cc3ccccc3C(F)(F)F)CC2)c1 | 75.6* | 4.0 | -1.4 | 0.0 | 1.4 | 3.5
COc1ccc(C(CNCC(=O)Nc2ccccc2-c2ccccc2)N2CCOCC2)cc1 (stereo not given) | 82.6* | 4.8 | -1.4 | -0.2 | -15.0 | -1.1
CN(CCc1ccccn1)Cc1ccc(F)cc1 | 77.9* | -3.8 | -1.0 | -0.1 | 32.9* | 16.7 | AS interf DR=>6.59
O=C(O)c1cc(S(=O)(=O)Nc2ccc(-n3cnnn3)cc2)ccc1O | 53.2* | -1.3 | -0.4 | -0.1 | 40.7* | 13.7 | AS interf DR=>7.18
Cc1ccccc1CN1CCN(C2CCCC(C)C2)CC1 (stereo not given) | 76.4* | -6.2 | -1.2 | 0.1 | -15.0 | 3.5
COc1ccc(CN2CCN(Cc3cc(OC)c(OC)cc3OC)CC2)cc1 | 75.7* | -0.3 | 0.7 | -0.2 | 10.3 | 19.5
Cc1cc(C(F)F)n2nc(C(=O)NC3(c4ccc(F)cc4)CCCC3)nc2n1 | -4.8 | -2.7 | -0.3 | -0.1 | . | .
CCN(CC)CCN(C)Cc1c(F)cccc1Cl | 56.5* | 5.0 | 0.8 | -0.1 | -4.7 | 0.4
O=C(Cc1cccs1)NCCCN1CCOCC1 | 101.9* | -4.0 | -0.2 | 0.0 | 16.2 | 14.1
CCN1CCCC1CNCc1csc(-c2ccc(Cl)cc2)n1 (stereo not given) | 57.0* | -9.6 | 0.2 | -0.1 | -2.0 | 5.0
Oc1c(Br)cc(CN2CCCCC2)c2cccnc12 | 92.5* | 65.8* | -0.5 | -1.0 | 112.0* | 100.6*
CCC(C)c1ccc(OCCNCCO)cc1 (stereo not given) | 55.6* | -0.7 | 0.9 | 0.0 | -16.7 | -8.5
COc1ccc(CNc2nc(-c3cccnc3)nn2C(=O)c2ccc(F)cc2)cc1 | -9.4 | -2.5 | 0.7 | -0.1 | . | .
Nc1n[nH]c(C(=O)N/N=C/c2cccs2)n1 | 77.3* | -4.4 | 1.5 | -0.4 | 51.4* | 95.4*
COc1ccccc1NC(=O)CC(C(=O)O)N(C)C (stereo not given) | 15.1 | 9.0 | 3.0 | 0.0 | . | .
CCCCc1c(C)c(C#N)c2nc3ccccc3n2c1N1CCC(C)CC1 | 53.3* | -3.5 | -0.5 | -0.2 | 12.7 | -7.0
CN(C1CCCCC1)S(=O)(=O)c1ccc(S(=O)(=O)NCCc2ccncc2)cc1 | -7.8 | -2.3 | 0.3 | 0.2 | . | .
COc1ccc(OC)c(CN2CCN(CC3CC=CCC3)CC2)c1 (stereo not given) | 53.9* | -3.4 | -0.3 | -0.1 | -1.0 | 11.7
CCOC(=O)c1sc2nc(C)nc(Nc3ccc(C)c(F)c3)c2c1C | 10.5 | 6.9 | 2.1 | 0.1 | . | .
SMILES | MITF inh | TEAD-YAP block | GPR151 activ | FBW7 activator | MITF confirm | AlphaScreen intf2 | others
O=C(O)c1ccc(NC2OC(CO)C(O)C2O)cc1 (stereo not given) | 65.7* | 3.3 | -1.5 | -0.2 | 57.1* | 7.1 | AS interf DR=>5.62
C=CCNCCCCOc1ccc(C)cc1[N+](=O)[O-] | 74.5* | -1.5 | 1.2 | -0.2 | -3.8 | -0.2
CCN(CC)CC(=O)NC(C)c1ccccc1 (stereo not given) | -12.3 | 3.3 | 0.9 | 0.0 | . | .
CCOC(=O)c1cc(-c2ccccc2)sc1NC(=O)CCN1CCN(C)CC1 | 57.6* | -8.1 | 1.6 | -0.2 | 0.8 | 17.6
COc1ccccc1CNCC(=O)c1ccc(OC)c(OC)c1 | 68.4* | 1.7 | -0.4 | -0.2 | -5.9 | 0.2
COc1ccc(CCNC(=O)c2cncc(-c3ccccc3)c2)cc1 | 1.7 | 1.1 | -1.6 | -0.1 | . | .
CC(=O)c1[nH]c(C)c(C(=O)Nc2ccc(C)cc2)c1C | 12.7 | -2.4 | -0.7 | 0.0 | . | .
CCSc1ccccc1C(=O)Nc1cccnc1 | 12.1 | 4.7 | 2.4 | 0.5 | . | .
Cc1ccc(CN2CCN(C(=O)c3ccccc3)CC2)cc1 | 46.9 | -1.9 | -0.1 | -0.1 | . | .
C=CCc1cc(Cl)ccc1OCCOCCNCCOC | 56.5* | 2.6 | 1.1 | 0.2 | 41.8* | -0.3 | AS interf DR=>6.48
CCCNC(=O)c1cccc(Nc2ccc(N3CCOCC3)cc2)n1 | -2.3 | 3.0 | 0.6 | -0.1 | . | .
CN1CCN(CCCCN2C(=O)c3ccccc3C2=O)CC1 | 86.6* | 1.9 | 0.1 | 0.1 | 11.7 | -0.1
O=[N+]([O-])c1cccc(CN2CCCCCCC2)c1 | 42.3 | -13.2 | -0.5 | 0.0 | . | .
OC(CON=C1c2ccccc2-c2ccccc21)CN1CCNCC1 (stereo not given) | 77.1* | -4.5 | 0.5 | -0.7 | 11.7 | 12.4
O=C(NCC1CCCO1)C(=O)Nc1nccs1 (stereo not given) | 98.8* | -5.6 | 1.9 | 0.0 | -4.4 | -1.3
Cc1ccc(NC(=O)c2cnc3sc(C)cn3c2=O)c(C)c1 | -6.8 | -9.4 | -1.8 | -0.1 | . | .
CCOC(=O)C1CCN(C(=O)C2CCN(Cc3ccc(CC)cc3)CC2)CC1 | 60.7* | 13.3 | -2.0 | 0.1 | 6.6 | 15.6
COc1ccc(CN2CCN(S(=O)(=O)c3ccc([N+](=O)[O-])cc3)CC2)cc1 | 52.6* | -2.4 | -0.1 | -0.1 | 15.5 | 14.5
O=C1c2cccc([N+](=O)[O-])c2C(=O)N1c1ccc(Oc2ccc3ccccc3c2)cc1 | 1.0 | 14.2 | -0.4 | 0.1 | . | .
CCN1CCN(Cc2coc3ccccc3c2=O)CC1 | 81.6* | -11.5 | -0.3 | 0.6 | 41.5* | 7.3 | AS interf DR=>6.48
CCCN1C(=O)/C(=C/c2ccco2)SC1=S | 22.0 | -6.9 | -1.2 | 0.0 | . | .
CC[C@@H]1NC(=O)[C@H]2CN(C(=O)NC3CCCCC3)CCN2C1=O | 83.4* | 4.2 | -0.7 | 0.0 | 71.4* | -10.4 | AS interf DR=>6.48
COC(=O)c1ccc(CN2CCN(Cc3nc4ccccc4[nH]3)CC2)o1 | 73.1* | 3.1 | 4.9 | -0.5 | 4.4 | 21.3
O=C(Nc1ccccc1)Oc1ccc(F)cc1 | -6.1 | 2.3 | -0.3 | -0.2 | . | .
COC(=O)c1c(NC(=O)COc2cc(C)ccc2C(C)C)sc2c1C(C(=O)OC)CC2 (stereo not given) | -3.6 | 0.7 | 1.0 | 0.1 | . | .
CS(=O)(=O)N1CCN(c2nnnn2-c2ccccc2)CC1 | 4.4 | 1.5 | -1.2 | 0.0 | . | .
Cc1cc2c(Nc3ccc(Oc4ccccc4)cc3)ncnc2s1 | 0.0 | -8.5 | 0.6 | 0.1 | . | .
COc1ccc(CC(=O)N2CCCC(c3nc(-c4cccnc4)n[nH]3)C2)cc1 (stereo not given) | -4.7 | -0.2 | -0.5 | -0.1 | . | .
O=S(=O)(c1ccc(F)cc1)N1CCC(O)(c2cccnc2)CC1 | 71.8* | -1.4 | -0.9 | -0.3 | 11.6 | 17.1
O=C(O)COc1ccc(NC(=O)COc2ccc(Cl)cc2)cc1 | 3.4 | 8.8 | 2.3 | -0.1 | . | .
